Source: PubChem BioAssay
Not all results are given here.
aSyn 5UTR act: Activators via SNCA 5'UTR binding, MLPCN. alpha-synuclein 5'UTR reporter, activators screen. AID 1814. 300,000 tested, 7.1% active. activity score, % (tested at 7.5 µM), hits read low; in the data active = activity score below about -60%
Starred values were filed as active, the others as inactive.

SMILES	aSyn 5UTR act
CCOC(=O)Nc1nc(-c2ccccc2)c(C(=O)c2ccccc2)s1	117
O=C(NCc1cccnc1)/C(=C/c1ccc(-c2ccc(Cl)cc2)o1)S(=O)(=O)c1ccccc1	-79*
Cc1cccc(C(=O)O/N=C/c2c(N3CCOCC3)n(C)c3ccccc23)c1	72
NC(=O)c1c(NC(=S)Nc2ccccc2)sc2c1CCCC2	-67*
Cc1ccc2cc3c(N)c(C(=O)N4CC(=O)Nc5ccccc54)sc3nc2c1	82
CCN1CCN(CCCNC(=O)c2ccc(/C=C3/Oc4ccccc4N(Cc4cccc(C)c4)C3=O)cc2)CC1	101
CCOC(=O)c1c(C)[nH]c(N=Nc2ccccc2C)c1C	-213*
O=C(Nc1ccc(Cl)cc1)c1ccc(Br)cc1F	-123*
COc1cccc2sc3ccc(NCc4ccc5c(c4)OCO5)cc3c(=O)c12	-63*
O=C(Nc1cnc2ccccc2c1)N1CCOCC1	-109*
Cc1ccccc1-c1nc(-c2ccc(NC(=O)c3ccc(Br)o3)cc2)no1	-199*
Cc1ccc(NC(=O)C(=O)NCC2CCCO2)cc1 (stereo not drawn)	-85*
CCN1CCN(Cc2ccc(NC(=O)Nc3ccccc3OC)cc2)CC1	-141*
COc1ccc(-c2nnc(SC(C)C(=O)Nc3ccc4c(c3)OCCO4)o2)cc1 (stereo not drawn)	-101*
Cc1cc(O)c(C(=O)/C=C/c2ccc(C(C)C)cc2)c(=O)o1	-129*
O=C(CSc1ccccn1)c1ccc(F)cc1	-130*
Cc1ccccc1-c1nnc(Cc2ccccc2)o1	-137*
COCCn1cnnc1SCC(=O)Nc1ccccc1C(=O)Nc1ccc2c(c1)OCO2	-70*
CSC1=NC(C)(C)C=C(/C=C/c2ccc(Cl)cc2)N1	-96*
Cc1cc(NC(=O)CSc2nc(C3CC3)nc3sc4c(c23)CCC(C)C4)no1 (stereo not drawn)	-70*
CCc1ccc(NC(=O)c2ccccc2SC)cc1	-177*
Cc1ccc2[nH]c3c(N4CCOCC4)ncnc3c2c1	-72*
CCCCOc1cccc(-c2cc(C(=O)NNC(=S)NCC)c3ccccc3n2)c1	-69*
COc1ccc(C=Nc2cccnc2N)cc1	-67*
CSc1nnc(-c2ccc(Cl)cc2Cl)o1	-120*
SMILES	aSyn 5UTR act
O=[n+]1c2c(n([O-])c3cc(F)c(N4CCCC4)cc31)CCCC2	-77*
Nc1nc(-c2ccccn2)nc(N)c1Cc1ccccc1F	-246*
O=C(N/N=C/c1ccc(N2CCOCC2)s1)c1ccccc1Cl	-116*
O/N=C/c1ccc2ccccc2n1	-79*
COC(=O)c1ccc(NS(=O)(=O)NC(=O)c2cn(C)c3ccccc23)cc1	-84*
COCC1CCCN(C(=O)c2ccc3nc(Cc4cccc(Cl)c4)oc3c2)C1 (stereo not drawn)	-77*
COc1cccc2cc(CC(=O)c3cc(C)ccc3C)c(=O)oc12	-116*
CCCC(=O)Nc1ccc(-c2nc3cc(C)c(C)cc3o2)cc1	-110*
COCCN(CC(=O)NC1CCCCC1)C(=O)/C=C/C(=O)c1ccc(OC)cc1O	79
O=C(NC1CCCC1)C(c1ccncc1)N(Cc1ccco1)C(=O)c1ccc(-c2ccccc2)[nH]1 (stereo not drawn)	-68*
CCCCCCCCCCn1c2c(c(=N)c3c1CCC3)CCC2	71
Cc1cc(C)c2nc(NC(=O)c3cc(C)on3)sc2c1	-89*
COc1ccc(-n2ncc3c(Nc4cccc(C)c4)ncnc32)cc1	-202*
O=C(N/N=C\c1cn[nH]c1-c1ccccc1)c1cccnc1	-67*
Cc1cc(C)c2nc(NNC(=O)c3ccc(S(=O)(=O)N4CCc5ccccc5C4)cc3)sc2c1	75
Cn1ccs/c1=N\C(=O)Nc1ccccc1	-128*
O=C(N/N=C/C(Br)=C/c1ccccc1)c1cnccn1	-110*
CN(C)S(=O)(=O)c1ccc(C(=O)Nc2ccccn2)cc1	-70*
CC(C)(C)c1ccc(C(=O)N/N=C/c2cccc(Cl)c2)cc1	-89*
O=c1c(-c2ccc(O)cc2)coc2cc(OC3OC(CO)C(O)C(O)C3O)cc(O)c12 (stereo not drawn)	-83*
Oc1c(N=Nc2ccccc2)sc2ccccc12	-192*
COc1cc(SC)ccc1C(=O)Nc1ccc(C)cc1	-142*
NC1=NC(=O)/C(=C\c2cc([N+](=O)[O-])ccc2Cl)S1	-95*
CCOCCOC(=O)C1=C(C)Nc2ccc(C)cc2S1	-92*
CCCc1cc2c(=O)c(-c3ccc4c(c3)OCCO4)coc2cc1OS(C)(=O)=O	-222*
SMILES	aSyn 5UTR act
Cc1ccc(OCC(=O)c2c[nH]c3ccccc23)c([N+](=O)[O-])n1	-67*
Cc1ccc(/C=N/NC(=O)NC2CCCCC2)o1	-66*
CCCc1noc(-c2ccc(-c3ccccc3)cc2)n1	-112*
CCOC(=O)c1cnc2cc3c(cn2c1=O)CCCC3	-132*
Cc1ccc(N=Cc2c(O)[nH]c3ccccc23)c([N+](=O)[O-])c1	-169*
CCOC(=O)CC1COCCN1C(=O)c1ccc2oc(Cc3ccccc3)nc2c1 (stereo not drawn)	-132*
Cc1c(C(=O)N/N=C/c2ccc(Cl)cc2)[nH]c2ccc(Cl)cc12	-122*
O=C(CN1C(=O)c2ccccc2S1(=O)=O)c1ccc(F)cc1	92
Cn1c(=N)n(CC(=O)c2ccc(Br)s2)c2ccccc21	-118*
O=C(Nc1ccc(F)cc1F)c1cc(-c2ccc3c(c2)OCO3)on1	-110*
COc1cc(OC)c(C(=O)O/N=C(\N)c2ccc(C)cc2)cc1OC	-66*
Cc1ccc(NC(=O)C(=O)C2C(=O)Nc3ccccc32)cc1 (stereo not drawn)	-77*
C/C(=C\c1ccccc1)C(=O)Nc1ccc(Cl)cn1	-180*
O=C(CC(Nc1ccc(Cl)cc1)C(=O)O)c1ccccc1 (stereo not drawn)	-69*
CCc1cc(C(=O)COc2ccc(F)cc2)c(O)cc1O	-104*
O=C(Nc1ccncc1)c1ccc2c(c1)OCCO2	-68*
COc1ccc(C(=S)NC2CCCCC2)cc1	-80*
O=C(NCCc1c[nH]c2ccccc12)C(=O)Nc1ccccc1	-65*
COC(=O)c1ccc(/C=N\N2CCN(c3ccccc3)CC2)cc1	-127*
CC(=O)Nc1cccc(C(=O)/C=C/c2ccc(C)cc2)c1	-123*
Cc1ccc(-c2csc(NC(=O)/C=C/c3ccco3)c2C(=O)O)cc1	-79*
O=Cc1ccc(-c2nc3ccccc3s2)o1	-98*
CC(=O)c1cccc(OCc2cc(C(=O)N3CCSCC3)no2)c1	-152*
COc1ccc(/C=C/C(=O)C2C(=O)C=C(C)OC2=O)cc1O (stereo not drawn)	-243*
Cc1ccc(Cn2c(SCc3cccnc3)nc3c2c(=O)n(C)c(=O)n3C)cc1	54
SMILES	aSyn 5UTR act
CCCCOC(=O)Nc1ccc(N2CCOCC2)cc1	-163*
CN(C)CCOc1nc(-c2ccccc2)nc2c1oc1ccccc12	-88*
CCN(CC)c1ccc(NC(=O)/C=C\c2ccccc2Cl)cc1	-190*
N/C(COc1ncn(-c2ccccc2)n1)=N\S(=O)(=O)c1ccccc1	18
CC(=O)c1ccc(NC(=O)c2cc(Cl)sc2Cl)cc1	-156*
O=C(Nc1ccc(C(=O)Oc2ccccc2)c(O)c1)c1ccccc1	-66*
O=C(/C=C/c1ccccc1Cl)Nc1ccc(Cl)cn1	-118*
S=C(NCCc1ccccc1)NC1CCCCCC1	-114*
O=C(/C=C/c1ccco1)NC(=S)Nc1nc(-c2ccc3ccccc3c2)cs1	-94*
